Only some compounds are listed: those with a hit (about 2.8% of all), similar ones and a draw of the others.
WRN helicase inh: qHTS for Inhibitors of WRN Helicase; Bifunctional 3'-5' exonuclease/ATP-dependent helicase WRN (Homo sapiens), Q14191; WRN helicase unwinding, fluorescent forked duplex, kinetic; Potency, µM (highest dose often 114 µM), for the others: at the top dose activity change, negative = inhibition, most hits filed as inhibitors; 360,000 tested, 0.46% active; note: potency is the fitted concentration of half-maximal effect; % is set by controls: 0 for no effect and ±100 for the full control effect; nearly all actives have a fitted effect of over 55% in size
Target sequence (Q14191 whole entry, looked up): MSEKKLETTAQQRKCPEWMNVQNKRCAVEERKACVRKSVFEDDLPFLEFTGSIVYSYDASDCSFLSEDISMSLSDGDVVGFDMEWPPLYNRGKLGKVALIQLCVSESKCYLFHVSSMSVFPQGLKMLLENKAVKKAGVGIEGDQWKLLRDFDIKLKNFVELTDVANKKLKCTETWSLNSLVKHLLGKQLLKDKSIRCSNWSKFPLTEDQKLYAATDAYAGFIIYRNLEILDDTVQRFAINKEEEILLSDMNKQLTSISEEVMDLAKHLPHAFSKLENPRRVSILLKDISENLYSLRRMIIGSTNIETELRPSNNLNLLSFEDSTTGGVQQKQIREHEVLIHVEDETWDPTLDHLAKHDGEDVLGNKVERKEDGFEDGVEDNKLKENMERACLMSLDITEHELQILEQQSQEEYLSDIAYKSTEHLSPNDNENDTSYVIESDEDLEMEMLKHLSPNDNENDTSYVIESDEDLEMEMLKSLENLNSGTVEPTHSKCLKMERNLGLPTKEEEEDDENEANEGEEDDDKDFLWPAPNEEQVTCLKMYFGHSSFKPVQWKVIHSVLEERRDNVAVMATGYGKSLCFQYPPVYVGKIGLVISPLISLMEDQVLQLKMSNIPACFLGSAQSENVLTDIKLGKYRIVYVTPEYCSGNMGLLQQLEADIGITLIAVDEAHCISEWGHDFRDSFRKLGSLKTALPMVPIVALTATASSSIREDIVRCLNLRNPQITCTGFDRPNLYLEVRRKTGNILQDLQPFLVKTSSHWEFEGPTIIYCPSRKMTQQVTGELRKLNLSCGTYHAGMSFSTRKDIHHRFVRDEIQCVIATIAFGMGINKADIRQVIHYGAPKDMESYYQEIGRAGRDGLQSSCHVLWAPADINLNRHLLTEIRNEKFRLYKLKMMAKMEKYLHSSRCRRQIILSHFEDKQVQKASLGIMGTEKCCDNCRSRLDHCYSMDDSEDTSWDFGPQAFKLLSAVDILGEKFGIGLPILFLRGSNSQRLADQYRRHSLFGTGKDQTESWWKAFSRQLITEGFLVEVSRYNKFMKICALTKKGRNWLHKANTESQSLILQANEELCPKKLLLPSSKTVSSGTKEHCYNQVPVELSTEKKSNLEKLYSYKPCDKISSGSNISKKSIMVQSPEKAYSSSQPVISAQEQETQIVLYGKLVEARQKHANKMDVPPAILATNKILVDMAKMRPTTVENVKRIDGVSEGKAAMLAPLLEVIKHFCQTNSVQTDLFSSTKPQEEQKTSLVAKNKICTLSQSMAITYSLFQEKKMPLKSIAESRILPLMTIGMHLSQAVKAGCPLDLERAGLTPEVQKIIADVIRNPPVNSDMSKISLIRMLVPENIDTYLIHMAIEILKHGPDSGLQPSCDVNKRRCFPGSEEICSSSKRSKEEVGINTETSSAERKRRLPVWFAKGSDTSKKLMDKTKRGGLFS
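Primary qHTS, 1536-well format. 20 nM WRN + compound, 15 min RT; start with 100 nM forked fluorophore/quencher duplex, 2 mM ATP (final); kinetic read ex 525/em 598 nm.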
POLK inh: qHTS for Inhibitors of Polymerase Kappa; DNA polymerase kappa (Homo sapiens), Q9UBT6; 400,000 tested, 0.53% active; purified Pol kappa, fluorescent DNA synthesis assay, 10 min; Potency, µM (highest dose often 107 µM), inactives show at the highest dose activity, negative = inhibition, most hits filed as inhibitors; note: potency is the fitted concentration of half-maximal effect; % is set by controls: 0 for no effect and ±100 for the full control effect
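Inhibition of 10 nM Pol kappa is measured by a fluorescent read-out at 0 and 10 min following addition of 50 nM substrate (final), with a 15-min room-temperature compound preincubation.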
POLI inh: qHTS for Inhibitors of Polymerase Iota; DNA polymerase iota (Homo sapiens), Q9UNA4; Pol iota fluorescent replication assay, 10 min; Potency, µM (series often up to 115 µM), for the others: at the highest dose activity, negative = inhibition, hits mostly inhibitors; 390,000 tested, 1% active; AID 588590, 2011; note: potency is the fitted concentration of half-maximal effect
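Fluorescent replication assay read twice, at 0 min and 10 min after adding 50 nM (final) substrate. Enzyme (10 nM) and compounds were first incubated 15 min at room temperature; enzyme-free buffer wells were negative controls.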
PI5P4K alpha inh: qHTS for Inhibitors of phosphatidylinositol 5-phosphate 4-kinase (PI5P4K) | Phosphatidylinositol 5-phosphate 4-kinase type-2 alpha (Homo sapiens), P48426 | PI5P4Kalpha enzyme, ADP-Glo luminescence, 60 min; active compounds read low | max response, % | 330,000 tested, 1.2% active; active = max response of -50% or lower; inconclusive = between -30% and -50%; inactive = -30% or higher; note: value at the top dose of about 77 µM; % is set by controls: 0 for no effect and ±100 for the full control effect
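Luminescence from ADP-Glo served as readout of PI5P4Kalpha activity in a qHTS format. Reaction: enzyme, substrate, compound, ATP at 5 microM final, 60 min at RT.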
Pol eta inh: qHTS for Inhibitors of Polymerase Eta | 390,000 tested, 1.2% active | AID 588591, 2011 | Potency, µM (top dose mostly 114 µM), for the others: at the top dose activity change, negative = inhibition, usual class: inhibitors | recombinant Pol eta, fluorescent DNA replication assay | DNA polymerase eta (Homo sapiens), Q9Y253; note: potency is the fitted concentration of half-maximal effect; % is set by controls: 0 for no effect and ±100 for the full control effect
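Pol eta (10 nM) was preincubated with compounds for 15 min at room temperature, after which fluorescent replication substrate (50 nM final) was added to start the reaction. Fluorescence was read kinetically at 0 and 10 min.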
POLB inh: qHTS Assay for Inhibitors of DNA Polymerase Beta | P06746 | Pol beta primer extension/strand displacement, fluorescence kinetic | Potency, µM (doses to about 114 µM), inactives show at the top dose activity change, negative = inhibition, most hits filed as inhibitors | 340,000 tested, 1.3% active | AID 485314, 2010; note: potency is the fitted concentration of half-maximal effect; % is set by controls: 0 for no effect and ±100 for the full control effect
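Homogeneous kinetic assay of primer extension and strand displacement by 10 nM Pol beta, preincubated 15 min at room temperature with compound before 50 nM substrate (final) was added. Read at 0 and 10 min; four-parameter Hill fit.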
ADP-Glo interf: qHTS for Inhibitors of PI5P4K: ADP-Glo counter assay; shares compounds with PI5P4K alpha inh; ADP-Glo detection counter-screen, luciferase luminescence, no enzyme; Potency, µM (top dose mostly 76.9 µM), inactives show at the top dose activity change, negative = inhibition, actives largely listed as inhibitors; 1,100 tested, under 10 active; AID 743285, 2014
Numbers without * were called inactive; ? = inconclusive; . = no result given; [ ] = remark or other dose. Unless noted, calls come from the whole dose curve; as a rule, active = well fitted curve in the direction sought with a large enough effect; inconclusive = small, poorly fitted or top-dose-only effect, or another doubt; inactive = no such curve, though single readings can be large; an effect the other way counts as inactive or inconclusive.

SMILES | WRN helicase inh | POLK inh | POLI inh | PI5P4K alpha inh | Pol eta inh | POLB inh | ADP-Glo interf
COC(=O)[C@@]1(Cc2ccc(F)cc2)[C@H]2c3cc(C(=O)N(C)C)n(CCc4c[nH]c5ccc(O)cc45)c3C[C@H]2CN1C(=O)c1ccccc1 | -1% | . | . | -6 | . | . | .
COC(=O)/C(C(C)=O)=C(\C=C\N(C)C)N(C)C | -8% | -3% | 24% | . | -8% | 17% | .
Cc1ccc(C(=O)NCC(=O)Nc2ccc(Cl)cc2)s1 | -27% | -24% | 23% | -4 | -3% | . | .
NS(=O)(=O)c1cccc(NC(=O)CSc2nnnn2-c2ccccc2)c1 | -1% | 1% | 54% | -89* | -19% | 3% | -6%
O=c1cc(-c2ccccc2)oc2ccccc12 | -2% | 4% | 24% | 1 | -6% | . | .
O=C(NCC1CC1)c1ccc(Nc2nc3ccc(Br)cc3[nH]2)cc1 | -21% | 4% | ? | -56* | ? | 9% | 3%
Oc1ccccc1C1C=C(c2ccc3c(c2)OCO3)NC(c2ccc(F)c(Br)c2)N1 (stereo unspecified) | . | 7% | ? | . | . | . | .
COc1ccc(N2CSC3=C(C#N)C(c4cc(OC)c(OC)cc4OC)CC(=O)N3C2)c(OC)c1 (stereo unspecified) | 6% | -12% | ? | ? | -2% | 2% | .
O=C(O)c1ccccc1C=NNc1ccc([N+](=O)[O-])cn1 | -3% | -11% | 7% | -4 | -17% | . | .
C/C=C(\C)CN1CCCC(N(C)CCc2ccc(OC)c(OC)c2)C1 (stereo unspecified) | -3% | 7% | -13% | 2 | -6% | -24% | .
O=C(NC1CCCC1)C(c1ccncc1)N(C(=O)c1csnn1)c1ccccc1F (stereo unspecified) | 0% | 7% | 53% | -52* | -20% | 14% | 10%
O=C(c1ccc(Br)cc1)c1cc2ccc(O)cc2oc1=O | -15% | -6% | 10% | -63* | 4% | -2% | -5%
Fc1cccc(Cl)c1CNc1ccc(N2CCCC2)cc1 | -13%[57.1 µM] | -9% | 100% | -63* | -14% | 11% | -21%
O=C(CN1CCN(Cc2ccccc2)CC1)N/N=C\C=C/c1ccco1 | -26% | -41% | 0% | 1 | -6% | 37% | .
Cc1ccc([N+](=O)[O-])cc1Nc1nc(N2CCOCC2)nc(N2CCOCC2)n1 | -17% | ? | ? | -74* | -98% | 0% | -3%
CNC(=S)N(Cc1cccs1)Cc1cc2ccc(OC)cc2[nH]c1=O | -20% | -16% | -4% | -60* | ? | 3% | 0%
CC(=O)c1ccc(NC(=O)C(C)Sc2nnc3ccccn23)cc1 (stereo unspecified) | -24% | -6% | 7% | 1 | -5% | . | .
CCc1ccc(NC(=O)CSc2c(C)cnc3c2c(=O)n(C)c(=O)n3C)cc1 | . | -3%[60.1 µM] | -17% | . | -18% | -21% | .
COc1cc(/C=C2/C(=N)N3C=CSC3=NC2=O)ccc1OCCCOc1ccccc1C | -25% | -18% | 23% | . | -15% | -3% | .
COc1ccc(C(=O)NC(C)c2nnc(SCC(=O)Nc3nc4ccccc4s3)n2C)cc1 (stereo unspecified) | 1% | 2% | -3% | 0 | -17% | 4% | .
CCOC(=O)C1(CCOc2ccccc2)CCN(Cc2cccc(OC)c2OC)CC1 | 3% | -6% | -7% | -7 | -9% | 22% | .
CC(=O)c1cccc(NC(=O)c2cc(-c3ccco3)nc3ccccc23)c1 | -22% | -30% | ? | -51* | 3% | ? | 4%
CCCCC(=O)N/N=C/c1ccc(-c2ccc([N+](=O)[O-])cc2)o1 | -2% | -16% | 39% | -5 | -2% | -17% | .
CCOc1ccc(CCNC(=O)c2cccc(-n3c(C)nc4cccnc43)c2C)cc1 | . | 2% | 47% | . | -17% | 0% | .
Cc1ccc(CNC(=O)COCc2cc(-c3ccc4c(c3)OCO4)on2)cc1 | . | 6% | 16% | . | -7% | 0% | .
SMILES | WRN helicase inh | POLK inh | POLI inh | PI5P4K alpha inh | Pol eta inh | POLB inh | ADP-Glo interf
Cc1ccc(C)c(NC(=O)c2ccc3c(c2)N(Cc2ccc(F)cc2)C(=O)CS3=O)c1 (stereo unspecified) | -1%[11.6 µM] | -97% | ? | -58* | ? | 0% | 0%
O=C(Nc1cccc(C(=O)Nc2ccccc2C(=O)O)c1)c1cccc(Cl)c1 | -23% | 3% | -3% | ? | 12% | . | .
CC(=O)Nc1ccc(-c2cc(N)n(-c3ccccc3)n2)cc1 | 0% | 3% | 48% | -15 | -9% | 1% | .
COCCNC(=O)C(c1ccc(Cl)cc1)N(Cc1ccco1)C(=O)CCC(=O)Nc1ccccn1 (stereo unspecified) | 8% | -14% | 157% | -53* | -9% | 34% | 2%
CS(=O)(=O)c1sc2nc(-c3cccs3)cc(-c3ccccc3)c2c1N | -18% | -7% | ? | -52* | 11% | ? | -11%
COc1cc(/C=C2\C(=N)N3N=C(S(C)(=O)=O)SC3=NC2=O)cc(OC)c1OCCOc1ccc(C)cc1 | -12%[11.6 µM] | -13% | ? | -11 | -11% | 3% | .
O=C(OCc1nnc(-c2ccccc2)o1)c1ccc(CO)cc1 | -12% | -10% | -6% | 5 | 1% | 2% | .
O=C(O)c1ccc(-c2nc(-c3ccccc3Cl)cs2)cc1 | -7% | -6% | 23% | -65* | 1% | -2% | 2%
O=C(CCS(=O)(=O)c1ccc(Br)cc1)NCc1ccc(F)cc1 | -16% | ? | -83% | ? | 40µM* | ? | -3%
COc1ccc(S(=O)(=O)N2CCCC(C(=O)Nc3cccnc3)C2)cc1Cl (stereo unspecified) | -11% | -12% | ? | -50* | 0% | 8% | -6%
CC(=O)Nc1ccc(NC(=S)Nc2ccc(Br)cc2)cc1 | -4%[11.6 µM] | ? | ? | -75* | -99% | -18% | -3%
CC(NC(=O)c1cnc2ccccc2n1)c1ccccc1 (stereo unspecified) | -17% | -5% | 90% | -6 | -1% | 6% | .
COc1ccc(OC)c(C2CC(=O)Oc3c2c(=O)n(C)c2ccccc32)c1 (stereo unspecified) | . | -28% | -3% | . | -7% | -14% | .
CCN(CC)C(=S)Oc1ccc(Cl)cc1Cl | 0% | 1% | 44% | 5 | -12% | 8% | .
Cc1cccc2cc3c(N)c(C#N)sc3nc12 | -14% | -11% | ? | 6 | -17% | ? | .

Source: PubChem BioAssay (National Center for Advancing Translational Sciences (NCATS))
